Screens (PubChem BioAssay)
The entries come from a sample that favours hits as a whole.
Pf Dd2 inh: qHTS Primary assay for Inhibitors of Plasmodium falciparum Dd2 growth in vitro; P. falciparum Dd2 growth, SYBR Green, 72 h; Potency, µM (titrated, usually from 28.9 µM), for the others: top-dose activity, negative = inhibition, actives largely listed as inhibitors; 120,000 tested, 4.3% active; active means well fitted inhibition curve with a large enough effect;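 further: plate controls were DMSO vehicle for no effect and reference drug for full effect; nearly all actives have a fitted effect of over 65% in size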
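Readout: SYBR Green fluorescence, 485 nm excitation, 535 nm emission, after ~16 h lysis at 37C. Before that, Dd2-infected red cells (2.5% hematocrit) grew 72 h with compound, 29 uM top final concentration.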
The depositor's hits bear a star; i = inactive; [ ] = remark or other dose. Potency means the concentration at half of the fitted maximal effect.

SMILES | Pf Dd2 inh
Cc1cc(C)cc(NC(=O)N(C)CC2CCOCC2)c1 | 5.1%
CC(=O)N1CC(=O)Nc2ccc(F)cc2C1c1ccccc1 (stereo unspecified) | 20.2%
O=C(c1ccccc1)N1CCC(Cc2nc(-c3ccncc3)n[nH]2)CC1 | 1.26µM*
Cc1noc(C)c1S(=O)(=O)NCc1cccnc1N(C)Cc1ccccc1 | i
O=S(=O)(NC[C@H]1C[C@@H]2CCN1C[C@@H]2CN1CCc2ccccc21)c1ccc(Cl)cc1 | -14.8%
CCN(CC)Cc1ccc2c(c1)CNCCO2 | -24.4%
Cn1ccc(C(=O)NCc2nnc3n2C(C(=O)NCC2CC2)CC3)n1 (stereo unspecified) | -8.0%
COc1ccc(CN2CCCn3nc(C)c(-c4ccccc4Oc4ccccc4)c32)cc1O | 1.26µM*
COc1ccc(S(=O)(=O)NC[C@H]2C[C@@H]3CCN2C[C@@H]3CN2CCCCC2)cc1 | i
CC(C)NC(=O)C1CCN(C(=O)c2cc3sccc3n2Cc2ccc(Cl)cc2)CC1 | 11.2µM*
O=C1Nc2ccc(-c3ccccc3)cc2C(=O)N2CCN(C(=O)c3cccnc3)C[C@H]12 | -24.6%[44.1 µM]
O=C(Nc1cccc(F)c1)N1CCC(O)(c2csc(CN3CCc4ccccc4C3)n2)CC1 | -2.6%
Cc1cccc(C(C(=O)NCc2cc(-c3cccc(F)c3)no2)N(C)C)c1 (stereo unspecified) | -12.9%
CC(=O)N1CCC(C2CCN(Cc3ccc(C)cn3)C2)CC1 (stereo unspecified) | -7.3%
Cc1ccc(-c2cn(C3CN(C(=O)C(C)CN4CCOCC4)C3)nn2)cc1 (stereo unspecified) | -15.1%
Cc1ccc(NC(=O)Cn2nc3n(c2=O)CCCCC3)cc1 | 20.6%
COc1ccc(CN2CC3(CCN(C(=O)Nc4ccc(OC)c(OC)c4)CC3)C2=O)cc1 | -16.8%
CCCCN(CCCC)C1=C(C(=O)c2ccccc2)N(CC)S(=O)(=O)c2ccccc21 | -8.9%
CCc1cnc(N2CCC3(CC2)C(=O)Nc2cc(OCc4ccccc4)c(OC)cc23)nc1 | -14.0%
COc1ccccc1C(=O)Nc1cc2c(cc1N1CCCC1)n(C)c(=O)c(=O)n2C | -1.8%
CCCn1nc(C)c2c1NC(=O)CC2c1ccc(OCC(N)=O)c(OC)c1 (stereo unspecified) | -21.1%
O=C1CCC2(CNC(=O)c3ccoc3)CCC=C2N1 (stereo unspecified) | 23.4%
COc1ccc(-c2cn3c(n2)sc2cc(C(=O)NCc4ccccc4OC)ccc23)cc1 | -22.6%
COc1cccc(C(=O)NC2CCN(c3cc(C(F)(F)F)nc(C)n3)CC2)c1 | i
Cc1ccc(-n2nc(C(=O)N3CCN(c4cc(Cl)ccc4C)CC3)c3c4ccccc4n(C)c3c2=O)cc1 | 6.1%
SMILES | Pf Dd2 inh
CCN1c2cc(C(=O)NCc3ccccc3OC)ccc2C(=O)N2CCCCCC21 (stereo unspecified) | 5.01µM*
Cc1nn2c(c1-c1ccccc1Oc1ccccc1)N(CC1CC1)CCC2 | i
CCN1c2cc(C(=O)NCc3cc(F)ccc3F)ccc2C(=O)N2CCCCC21 (stereo unspecified) | 3.98µM*
CCOC(=O)CCNC(=O)N1CCCC1c1noc(COc2ccc(F)cc2)n1 (stereo unspecified) | 35.2%
CC(Sc1nc(=O)cc(N)n1CCc1ccccc1)C(=O)Nc1ccccc1C#N (stereo unspecified) | 11.2µM*
CS(=O)(=O)CCNC(=O)C1CCCN(C2CCN(Cc3cccnc3)CC2)C1 (stereo unspecified) | 18.6%
O=C(Cn1nc(-c2ccc(Cl)cc2)c2ccccc2c1=O)Nc1cccc(C(F)(F)F)c1 | 16.1%
COc1ccc(C(=O)N2CCN3C(=O)c4cc(-c5ccc(Cl)cc5)ccc4NC(=O)[C@@H]3C2)cc1 | 6.31µM*
C=CCCC(CN1CCOCC1)Oc1ccc(Cn2ccnc2)cn1 (stereo unspecified) | -14.9%
O=C(C1CCCC1)N1CC2(CCCCN2Cc2cccnc2)Cc2ccccc21 (stereo unspecified) | 7.94µM*
CCCOC(=O)N1CCC(C(=O)Nc2cccc(-c3cccc(F)c3)c2)CC1 | -14.1%
O=C(Cc1ccccc1Cl)N1CCN(c2cc(-c3cccs3)[nH]n2)CC1 | i
CCc1ccc(OCC(=O)c2ccc3c(c2)N(CCCC(=O)NCC2CCCO2)C(=O)CO3)cc1 (stereo unspecified) | -15.2%
CCN(CC)CC(C)NCc1ccccc1 (stereo unspecified) | i
Cc1ccc(NCc2ccccc2-c2nnc(-c3ccccc3Cl)o2)cc1Cl | -24.4%
Cn1cc(S(=O)(=O)N2CCCCC2)cc1C(=O)Nc1ccc(OC(F)(F)F)cc1 | 11.2µM*
COc1cccc(CN2C(=O)OC3(CCN(C(=O)C4CCC4)CC3)C2(C)c2cccnc2)c1 (stereo unspecified) | i
CCC1(N2CCN(C(=O)COc3cccc(Cl)c3)CC2)CCN(S(C)(=O)=O)C1 (stereo unspecified) | i
O[C@@H]1CCN(c2nccc(C3(c4ccccc4Cl)CCNCC3)n2)C1 | -17.2%
COc1ccc(C(=O)N2CCC(n3c(=O)[nH]c4ccccc43)CC2)cc1 | 6.9%
O=c1[nH]nc2n1CCN(Cc1ccc3c(c1)CCO3)CC2 | 10.3%
